The source of these data is PubChem BioAssay.

Calls of active or inactive are those of the source.

Sequence of Torsin-1A-interacting protein 2 (Homo sapiens) (Q8NFQ8 whole entry, looked up): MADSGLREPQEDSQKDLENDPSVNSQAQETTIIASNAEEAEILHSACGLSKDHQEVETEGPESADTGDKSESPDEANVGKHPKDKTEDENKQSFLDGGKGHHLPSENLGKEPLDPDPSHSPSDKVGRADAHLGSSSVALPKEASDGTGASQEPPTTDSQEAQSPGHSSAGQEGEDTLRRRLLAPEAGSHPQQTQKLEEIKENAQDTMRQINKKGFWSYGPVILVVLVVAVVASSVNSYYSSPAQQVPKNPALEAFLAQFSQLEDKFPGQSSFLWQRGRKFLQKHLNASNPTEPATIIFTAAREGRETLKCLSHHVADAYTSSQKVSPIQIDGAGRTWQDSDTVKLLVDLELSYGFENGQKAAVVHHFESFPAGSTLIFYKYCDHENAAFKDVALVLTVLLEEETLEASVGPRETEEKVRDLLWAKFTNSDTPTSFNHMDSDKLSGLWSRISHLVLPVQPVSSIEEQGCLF

The first test concerns the target Torsin-1A-interacting protein 2 (Homo sapiens) (UniProt Q8NFQ8). As to the kind of experiment: LULL1 binders on small-molecule microarray, primary screen, cell lysate, human LULL1 lysate, 635/667 nm fluorescence (AID 1092).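 Note: probe is lysate of COS7 cells overexpressing human LULL1; score merges per-feature 667 nm fluorescence with signal-to-noise.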 To be noted: hLULL1 lysate binding, 635 nm fluorescence, higher = more signal.
Molecule `CC(C)(C)N1CC=CC23O[C@@H]4C=CCCOC(=O)C4[C@H]2C(=O)N(CCCCCCO)[C@@H]3C1=O` (stereo partly specified) had a composite z-score of 3.16.
On the same count and under the same terms, the same measure for `O=C1C[C@@](C(=O)NCc2ccccc2)(c2ccc([N+](=O)[O-])cc2)[C@@H](c2ccc(CO)cc2)N1C1CCCCC1`: 3.09; for `Cc1ccc(S[C@]2(C(=O)NCc3ccccc3)CC(=O)N(Cc3ccccc3C(F)(F)F)[C@@H]2c2ccc(CO)cc2)cc1`: 1.05.
Molecule `COCCOC(=O)N1C(=O)[C@@]2(c3cc(C#CCCO)ccc31)[C@H](C(N)=O)[C@H]1C(=O)O[C@H](c3ccccc3)[C@H](c3ccccc3)N1[C@@H]2c1ccccc1OCCO` had a composite z-score of 2.15.
In turn, `CC(C)=C1C(=O)C(c2ccccc2)=C2CN3C(=O)N(CCc4ccccc4)C(=O)[C@]3(C)[C@H]21` yielded a composite z-score of 1.19.
`CC(C)(C)OC(=O)CC[C@@]1(C(=O)NCCN2CCOCC2)N=C(c2ccc(OCCCO)cc2)O[C@@H]1c1ccccc1CN=[N+]=[N-]` returned a composite z-score of 2.96.

System in a further test: not listed separately
As to the kind of experiment: E. coli growth modulation, two-sided OD650, primary screen, E. coli filamentation project, strain DRC41, 24 h (AID 1093).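 Note: MC1000 strain lacking acrAB efflux and sulA so SOS filamentation is blocked; test concentration not given here.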 To be noted: OD650, 24 h, higher = more signal, called active from +8 up or from −8 down.
As for `COC(=O)[C@@]1(Cc2ccc(F)cc2)[C@H]2c3cc(C(=O)N(C)C)n(CCc4ccc(O)c(O)c4)c3C[C@H]2CN1C(=O)c1ccccc1`, the z-score is -0.365 (inactive).
Turning to `[N-]=[N+]=Nc1ccccc1C[C@]1(C(=O)N2CCOCC2)N=C(c2ccc(OCCCO)cc2)O[C@H]1c1ccccc1N=[N+]=[N-]`, the z-score was 1.2 (inactive).
Same read-out and setting: the result for `COCCOC(=O)N1C(=O)[C@@]2(c3cc(C#CCCO)ccc31)[C@H](c1ccc(OCCO)cc1)N1[C@H](c3ccccc3)[C@H](c3ccccc3)OC(=O)[C@H]1[C@@H]2C(=O)N1CCCCCCC1` reads -0.405 (inactive).
Same read-out and setting: the result for `COC(=O)C(CC#Cc1ccc2c(c1)[C@]1(C(=O)N2)[C@H](c2ccc(OCCO)cc2)N2[C@H](c3ccccc3)[C@H](c3ccccc3)OC(=O)[C@H]2[C@@H]1C(=O)N1CCCCCCC1)C(=O)OC` reads -0.611 (inactive).
The same measure, in the same setting: the same measure for `O=C1C[C@@](C(=O)O)(c2ccc([N+](=O)[O-])cc2)[C@@H](c2ccc(CO)cc2)N1C1CCCCC1`: 0.397 (inactive); for `C=CC[C@]1(C(=O)NCC(O)CO)COC(c2ccc(OCCCO)cc2)=N1` (stereo partly specified): -0.363 (inactive); for `C=C(COC)C(=O)CC[C@H](OC(=O)c1cccnc1)c1ccc(OCCO)cc1`: 0.105 (inactive).
Turning to `C=CCNC(=O)[C@H]1[C@@H]2C(=O)O[C@@H](c3ccccc3)[C@@H](c3ccccc3)N2[C@@H](c2ccc(OCCO)cc2)[C@]12C(=O)Nc1ccccc12`, the z-score was 1.35 (inactive).
`C=CC1c2cc(O)c(OC)cc2CCN1C` (stereo unspecified): the z-score was -0.223 (inactive).
On the same count and under the same terms, the same measure for `CC1CC/C=C\[C@H]2OC34C=CCN(c5ccc(Cl)cc5)C(=O)[C@H]3N(CCCCCCO)C(=O)[C@]4(C)C2C(=O)O1` (stereo partly specified): 0.206 (inactive); for `CCCC=C(CCC)[C@@H](NC(=O)c1ccc(C(F)(F)F)cc1)c1ccc(C(F)(F)F)cc1`: -0.35 (inactive).
The same measure, in the same setting: the result for `Cc1ccccc1C(O)C1C=CC2C(=O)N(c3ccccc3)C(=O)C2N1Nc1ccccc1` (stereo unspecified) reads -0.555 (inactive); that for `CCOC(=O)C[C@H]1[C@H](OC(=O)c2ccccc2-c2ccccc2)[C@@H](NC(=O)c2ccc3ccccc3c2)c2cc(OCCCO)ccc2N1C(=O)Cc1ccc(OC)cc1`, -0.904 (inactive).
On the same count and under the same terms, the same measure for `COc1ccc(C(=O)Nc2ccc3c(c2)[C@@]2(O[C@H](CCO)[C@@H]([Si](C)(C)c4ccc(OC)cc4)[C@@H]2C)C(=O)N3Cc2ccccc2)cc1`: 0.629 (inactive); for `COCCOC(=O)N1C(=O)[C@@]2(c3cc(C#CCC(C(=O)OC)C(=O)OC)ccc31)[C@H](c1ccc(O)cc1)N1[C@H](c3ccccc3)[C@H](c3ccccc3)OC(=O)[C@H]1[C@@H]2C(=O)Nc1nc2ccccc2s1`: 0.338 (inactive); for `C=C(COC)/C(=C/C[C@H](OC(C)=O)c1ccccc1OCCO)c1cc(C(=O)OC)ccc1OC`: 0.952 (inactive).
For `O=C1[C@H]2C=C(I)[C@H](C[C@@H]2OCCCCCCO)[C@@]12CO2`, the z-score was -1.05 (inactive).
Still for that read-out and setting: the result for `CCCCC(=C=CC[C@H](O)c1ccc(CO)o1)CCO` reads -0.14 (inactive).
`COc1ccccc1CN1C(=O)c2ccccc2[C@](Cc2ccccc2I)(C(=O)NCC(C)C)[C@@H]1c1ccc(CO)cc1`: the z-score is 2.2 (inactive).
Turning to `C=CCC(OC(C)=O)[C@@H]1[C@@H](N(Cc2ccc(-c3ccccc3)cc2)C(=O)c2cccc3ccccc23)c2cc(OCCCO)ccc2N1C(=O)Cc1ccc(OC)cc1` (stereo partly specified), the z-score is -1.09 (inactive).
`CC(C)N1C(=O)c2ccccc2[C@](C)(C(=O)NCC(F)(F)F)[C@@H]1c1ccc(CO)cc1`: the z-score is 0.537 (inactive).
On the same count and under the same terms, the result for `O=C1NC(=O)C2C1C=CC(C(O)c1ccc([N+](=O)[O-])cc1)N2Nc1ccccn1` (stereo unspecified) reads -0.562 (inactive); that for `CN1C(=O)C2C=CC(C(O)c3ccc(-c4ccccc4)s3)N(NC(=O)OC(C)(C)C)C2C1=O` (stereo unspecified), -0.328 (inactive); that for `CN(C)CCCNC(=O)[C@@]1(C)c2ccccc2C(=O)N(Cc2ccc(OC(F)(F)F)cc2)[C@H]1c1ccc(CO)cc1`, 0.649 (inactive).
Still for that read-out and setting: the same measure for `COCCCNC(=O)[C@@]1(CCS(=O)(=O)c2ccccc2)COC(c2ccc(OCCCO)cc2)=N1`: 1.52 (inactive).
Same read-out and setting: the result for `COC(=O)[C@@]1(Cc2ccc(OC)cc2)[C@H]2c3cc(C(=O)N4CCCC4)n(Cc4ccc(C(F)(F)F)nc4)c3C[C@H]2CN1C(=O)c1ccccc1` reads -1.1 (inactive); that for `COC(=O)C(CC#Cc1ccc2c(c1)[C@]1(C(=O)N2)[C@H](c2ccccc2OCCO)N2[C@H](c3ccccc3)[C@H](c3ccccc3)OC(=O)[C@H]2[C@@H]1C(=O)N1CCc2cc(OC)c(OC)cc2C1)C(=O)OC`, 0.463 (inactive); that for `COc1ccc(C(O)C2C=CC3C(=O)N(C)C(=O)C3N2N(c2ccccc2)c2ccccc2)cc1` (stereo unspecified), -0.994 (inactive).
In the case of `COCCOC(=O)N1C(=O)[C@@]2(c3cc(C#CCC(C(=O)OC)C(=O)OC)ccc31)[C@H](C(=O)Nc1nc3ccccc3s1)[C@H]1C(=O)O[C@H](c3ccccc3)[C@H](c3ccccc3)N1[C@@H]2c1ccc(O)cc1`, the z-score is 0.28 (inactive).
On to `CC(C)(C)N1CC=CC23O[C@@H]4C=CCCOC(=O)C4[C@H]2C(=O)N(CCCCCCO)[C@@H]3C1=O` (stereo partly specified), for which the z-score is -0.2 (inactive).
For the molecule `O=C1C[C@@](C(=O)NCc2ccccc2)(c2ccc([N+](=O)[O-])cc2)[C@@H](c2ccc(CO)cc2)N1C1CCCCC1`, the z-score is 0.78 (inactive).
The same measure, in the same setting: the result for `Cc1ccc(S[C@]2(C(=O)NCc3ccccc3)CC(=O)N(Cc3ccccc3C(F)(F)F)[C@@H]2c2ccc(CO)cc2)cc1` reads 0.837 (inactive); that for `COCCOC(=O)N1C(=O)[C@@]2(c3cc(C#CCCO)ccc31)[C@H](C(N)=O)[C@H]1C(=O)O[C@H](c3ccccc3)[C@H](c3ccccc3)N1[C@@H]2c1ccccc1OCCO`, -0.497 (inactive); that for `CC(C)=C1C(=O)C(c2ccccc2)=C2CN3C(=O)N(CCc4ccccc4)C(=O)[C@]3(C)[C@H]21`, -1.27 (inactive).
The same measure, in the same setting: the same measure for `CC(C)(C)OC(=O)CC[C@@]1(C(=O)NCCN2CCOCC2)N=C(c2ccc(OCCCO)cc2)O[C@@H]1c1ccccc1CN=[N+]=[N-]`: -1.07 (inactive).
